A short description of test [1]: liver-stage malaria parasite growth inhibition, primary screen, cell-based, HepG2, luciferase luminescence, HepG2 viability (AID 624349; in the data active = parasite load remaining mostly below about 12%, no sharp cut-off; inactive = mostly above about 10%;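 note: 100% = mean of DMSO negative control wells on the same plate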). The conditions noted are these: P. berghei liver stage in HepG2, luciferase luminescence, concentration not given here; parasite load remaining: stronger effect = lower value; viability: measured here: HepG2 viability without parasites.
A short description of test [2]: stimulators of nuclear beta-catenin in C2C12, primary screen, imaging, WNT3A-conditioned medium, mouse C2C12, NPC library (AID 1117326; in the data active = nuclear beta-catenin stimulation mostly above about 4.2%, no sharp cut-off; inactive = mostly below about 10%). The conditions noted are these: stronger effect = higher value.
Test [3] is described as follows: stimulators of insulin release from INS-1E, primary screen, cell-based, 5 mM glucose, NPC library (AID 1117329;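 active = compound raises insulin release from rat beta cells at 5 mM glucose, no numeric limit stated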). The conditions noted are these: rat INS-1E insulin secretion, at 10 µM, stronger effect = higher value.
The nature of test [4]: growth inhibition of GSK3B-pretreated HCT116 cells – cell-based, CellTiter-Glo, 0.2 to 20 µM (AID 1117336;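 active = compounds lowering colon cancer cell viability after pretreatment blocking the GSK3B kinase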). The conditions noted are these: HCT116 viability after GSK3B inhibitor, at 20 µM, stronger effect = higher value. On the technique in general: Cellular ATP, detected with luciferase, serves as a proxy for viable cell number.
Test [5] is described as follows: inhibition of endothelial tube formation, primary screen, imaging, VEGF stimulated, CD31 staining, tube area, NPC library (AID 1117340;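 active = compound that reduces growth-factor-driven endothelial tube area in a mixed cell culture, no cutoff stated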). The conditions noted are these: VEGF-stimulated ADSC/ECFC co-culture, at 10 µM, stronger effect = higher value.
Test [6] is described as follows: glucagon-like peptide 1 release enhancers, primary assay, NCI-H716 cell line, NPC library (AID 1117341;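 active = compound raises GLP1 secretion from the human gut endocrine cells, with no numeric limit stated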). The conditions noted are these: NCI-H716 cells, at 10 µM, stronger effect = higher value.
Test [7] can be described thus: HCT116 colon cancer cell growth inhibition, primary screen, CellTiter-Glo luminescence, NPC library (AID 1117342;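 active = compounds that lower survival of HCT116 colon cancer cells in the luminescence readout, no numeric limit stated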). The conditions noted are these: at 20 µM (top of the series).
Test [8] is described as follows: CellTiter-Glo luminescent readout of SW480 viability loss, NPC library primary (AID 1117343;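 active = compounds that lower viability of the colon cancer cells in the luminescence readout, with no numeric limit stated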). The conditions noted are these: CellTiter-Glo luminescence; at 20 µM (top of the series).
A short description of test [9]: decreased DLD-1 cellular survival, CellTiter-Glo luminescent readout, NPC compound collection, primary HTS (AID 1117346;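 active = compounds that lower survival of DLD-1 colon cancer cells in the luminescence readout, no cutoff given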). The conditions noted are these: DLD-1 viability, CellTiter-Glo luminescence; at 20 µM (top of the series).
Test [10] concerns the target 6-phosphogluconate dehydrogenase, decarboxylating (Homo sapiens) (UniProt P52209). The experiment in a line: 6PGD enzyme inhibitors, primary screen, biochemical, human, recombinant enzyme, NADPH absorbance (AID 1159550;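 active = at least 20% inhibition of 6-phosphogluconate dehydrogenase activity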). The conditions noted are these: recombinant 6PGD, NADPH absorbance 341 nm; at 10 µM; stronger effect = higher value.
Test [11] is described as follows: differential killing of epithelial or mesenchymal cells, primary screen, imaging, PC-3E GFP, TEM4-18 mCherry, co-culture (AID 1345086;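 active = compounds killing one labelled cell type while sparing the other, by normalised counts and ratio limits, not self-fluorescent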;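 for all read-outs here: cells exposed to compound for 72 h before imaging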;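 for red/green cell ratio (normalised): normalised mesenchymal count divided by normalised epithelial count so high means epithelial killing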). The conditions noted are these: imaging cell counts, at 1 µM; for red/green cell ratio (normalised): actives lie on both sides.
The test system of test [12] is Aerobactin synthetase IucA (Klebsiella pneumoniae hvKP1). The experiment in a line: Biochemical IucA enzyme inhibition primary screen of the Spectrum library (AID 1346200; call rule not given here;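 note: 100% = wells without compound and 0% = wells lacking enzyme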). The conditions noted are these: malachite green pyrophosphate, A620, at 8 µM, stronger effect = lower value.
Test [13] can be described thus: sensitizers of A549 cells to miR-34 induction, primary screen, imaging, A549 dox-inducible miR-34, nuclei and caspase counts (AID 1347080;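 active = compounds whose cell count with miR-34 switched on is under 0.7 times the count with it off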). The conditions noted are these: A549 miR-34 inducible, Hoechst nuclei count, 48 h.
Test [14] deals with NAD(+) hydrolase SARM1 (Homo sapiens) (UniProt Q6SZW1). The test can be described thus: SARM1 TIR NADase inhibitors, cell lysate, NAD-Glo luminescence (AID 1508614;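 active = compound whose remaining NAD level is above about 45 nM, limit read from the data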;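 note: higher remaining NAD means stronger inhibition of SARM1 NADase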). The conditions noted are these: SAM-TIR HEK293T lysate NADase, at 1 µM, stronger effect = higher value.
In test [15] the target is Mitogen-activated protein kinase 7 (Homo sapiens) (UniProt Q13164). The test can be described thus: ERK5 transactivation activators in reporter cells, primary screen, cell-based, HTS (AID 1508626;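 active = luciferase signal above three times the same-plate solvent-only control wells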;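 note: luciferase driven by Gal4-ERK5 fusion binding five Gal4 sites before minimal TATA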). The conditions noted are these: HeLa Gal4-ERK5 transactivation, 18 h, at 5 µM, stronger effect = higher value.
Test [16] in a line: viability rescue of complex I mutant cybrids, primary screen, cell-based, galactose medium, ATP luminescence (AID 1645843).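 Note: positive z means more ATP and so rescue of galactose-driven cybrid death.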 The conditions noted are these: complex I mutant cybrid cells, 72 h, stronger effect = higher value.
The nature of test [17]: suppressors of polyQ aggregation in yeast, 75Q-TubU reporter (AID 1593). The conditions noted are these: Yeast 75Q polyglutamine aggregation reporter.
Test [18] is described as follows: inhibitors of mitochondrial cytochrome c release, biochemical, purified mitochondria (AID 1603).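 Note: mouse liver mitochondria challenged with calcium chloride; signal normalized to the plate average as 100%.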 The conditions noted are these: stronger effect = lower value.
The nature of test [19]: inhibitors of polyQ protein aggregation (AID 1604). The conditions noted are these: polyglutamine-induced protein aggregation inhibition assay; stronger effect = higher value; tested at 2.5 µM.
Test [20] is described as follows: survival rescue of mitochondrial mutant cells in low glucose, primary screen, MELAS cybrids, Rieske KO mouse fibroblasts, CellTiter-Glo (AID 1508586;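 active = mean z-score across replicates of 1.96 or higher in either the MELAS or the Rieske mutant cell line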;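 note: z relative to plate mean and SD of compound and empty wells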).
[21] abbreviates: measured here: epithelial PC-3E GFP cell survival.
Setting [22] is: measured here: mesenchymal TEM4-18 mCherry cell survival.
[23] abbreviates: MELAS cybrid survival, CellTiter-Glo 48 h, stronger effect = higher value.
Setting [24] is: Rieske KO mouse fibroblast survival, CellTiter-Glo 72 h.

Values joined by “and” are separate entries in the source; they are usually repeats but may differ in a detail not shown here. Identical values can stand only once. Active and inactive are the calls of the source.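 Rule for the calls, unless noted: active = z-score of at least 1.8 in each of two replicates, scored against plate mean and spread of sample wells; inactive = the rest.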

What is called viability is a read-out of living cells in per cent, often relative to untreated cells. By inhibition is commonly meant the change of the read-out against control, counted positive when it falls.

NAD(+) hydrolase SARM1 (Homo sapiens), sequence (Q6SZW1 whole entry, looked up, the tested form may be a part): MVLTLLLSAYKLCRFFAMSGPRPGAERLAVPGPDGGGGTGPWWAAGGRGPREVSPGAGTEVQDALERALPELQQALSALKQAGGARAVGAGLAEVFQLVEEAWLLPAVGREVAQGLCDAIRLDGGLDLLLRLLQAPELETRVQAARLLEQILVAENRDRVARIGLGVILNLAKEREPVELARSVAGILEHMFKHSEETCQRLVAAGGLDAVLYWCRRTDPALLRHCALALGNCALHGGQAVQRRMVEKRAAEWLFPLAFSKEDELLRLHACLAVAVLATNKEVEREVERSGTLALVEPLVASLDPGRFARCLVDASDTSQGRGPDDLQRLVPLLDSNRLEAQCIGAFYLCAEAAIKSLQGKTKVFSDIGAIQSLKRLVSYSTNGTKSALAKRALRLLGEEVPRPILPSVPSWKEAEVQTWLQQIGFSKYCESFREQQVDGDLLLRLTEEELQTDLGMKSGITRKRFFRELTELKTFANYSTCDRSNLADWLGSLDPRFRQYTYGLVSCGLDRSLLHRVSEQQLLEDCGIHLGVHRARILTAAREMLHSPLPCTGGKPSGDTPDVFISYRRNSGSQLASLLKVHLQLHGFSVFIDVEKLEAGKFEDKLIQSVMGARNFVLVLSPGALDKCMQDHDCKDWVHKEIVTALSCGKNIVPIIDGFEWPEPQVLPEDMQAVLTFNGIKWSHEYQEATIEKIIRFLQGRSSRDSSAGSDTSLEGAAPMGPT
6-phosphogluconate dehydrogenase, decarboxylating (Homo sapiens), sequence (P52209 whole entry, looked up): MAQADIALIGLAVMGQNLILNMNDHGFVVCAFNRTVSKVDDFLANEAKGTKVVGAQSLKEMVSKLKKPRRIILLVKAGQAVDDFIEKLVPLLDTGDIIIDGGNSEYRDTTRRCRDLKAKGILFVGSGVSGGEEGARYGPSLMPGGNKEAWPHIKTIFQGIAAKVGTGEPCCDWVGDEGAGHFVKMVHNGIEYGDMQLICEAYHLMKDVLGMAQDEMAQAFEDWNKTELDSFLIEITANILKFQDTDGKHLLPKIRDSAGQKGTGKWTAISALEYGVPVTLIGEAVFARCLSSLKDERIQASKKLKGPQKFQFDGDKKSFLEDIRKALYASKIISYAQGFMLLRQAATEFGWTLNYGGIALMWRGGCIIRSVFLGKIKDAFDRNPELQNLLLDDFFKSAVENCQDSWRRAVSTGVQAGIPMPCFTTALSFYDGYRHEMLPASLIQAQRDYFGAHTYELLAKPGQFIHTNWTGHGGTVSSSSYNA
Mitogen-activated protein kinase 7 (Homo sapiens), sequence (Q13164 whole entry, looked up, the tested form may be a part): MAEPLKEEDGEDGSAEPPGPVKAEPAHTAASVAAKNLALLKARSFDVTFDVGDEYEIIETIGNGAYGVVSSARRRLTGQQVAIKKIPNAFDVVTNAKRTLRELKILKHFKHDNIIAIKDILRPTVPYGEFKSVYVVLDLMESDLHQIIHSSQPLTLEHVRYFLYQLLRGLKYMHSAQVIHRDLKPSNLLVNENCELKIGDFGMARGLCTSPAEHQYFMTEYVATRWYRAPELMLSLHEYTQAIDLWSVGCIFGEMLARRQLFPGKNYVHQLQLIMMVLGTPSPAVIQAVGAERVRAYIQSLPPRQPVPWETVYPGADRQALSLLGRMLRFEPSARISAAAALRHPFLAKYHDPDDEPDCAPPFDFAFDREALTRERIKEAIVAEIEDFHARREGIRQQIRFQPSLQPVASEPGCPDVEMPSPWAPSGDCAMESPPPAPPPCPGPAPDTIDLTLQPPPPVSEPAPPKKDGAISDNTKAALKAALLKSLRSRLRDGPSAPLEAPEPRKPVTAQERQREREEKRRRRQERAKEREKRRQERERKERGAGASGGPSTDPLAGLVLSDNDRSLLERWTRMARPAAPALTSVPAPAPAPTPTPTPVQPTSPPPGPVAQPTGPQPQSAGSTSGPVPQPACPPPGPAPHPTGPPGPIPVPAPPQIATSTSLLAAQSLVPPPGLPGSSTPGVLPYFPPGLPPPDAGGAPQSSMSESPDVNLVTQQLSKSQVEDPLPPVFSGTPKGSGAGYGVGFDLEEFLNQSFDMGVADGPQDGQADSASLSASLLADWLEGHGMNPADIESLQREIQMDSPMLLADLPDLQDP

Consider `Cc1ncc(CNC(=O)N(CCCl)N=O)c(N)n1`, for which the parasite load remaining in test [1] is 130% (inactive). Also, in [1], the viability amounted to 90.7%. The nuclear beta-catenin stimulation was 3% (inactive) in test [2] (at 10 µM) and -0.9% in test [2] (stimulation, at 2 µM). For the same compound, in test [3], the insulin secretion stimulation is 0.3% (inactive). Moreover, the viability decrease in [4] was -0.8% (inactive). Besides, the tube area decrease in test [5] is 28.9% (inactive). In addition, the GLP1 secretion stimulation in [6] was -6% (inactive). In addition, in test [7], the inhibition of viability is -0.1% (inactive). Also, the viability decrease (inhibition) was 10.9% (inactive) in [8] and 1.8% (inactive) in test [9]. For the same compound, the inhibition in [10] is 2.15% (inactive). The red/green cell ratio (normalised) in test [11] is 0.95 (inactive). For the same compound, the normalised cell number turned out to be 0.91 in test [11] (setting [21]) and 0.86 in [11] (setting [22]). In addition, in [12], the activity remaining is 107% (inactive). Further, the fold change in test [13] (stronger effect = lower value) was 0.981 (inactive); in [13] (measured here: relative caspase fold change +Dox/-Dox), 1.12. Also, the cell count came out at 6420 in test [13] (measured here: total cells with miR-34 induction, stronger effect = lower value) and 6540 in [13] (measured here: total cells without miR-34 induction). Also, the remaining NAD in test [14] is 10 nM (inactive). Moreover, the luciferase signal in test [15] is 100 AU (inactive). In addition, the z-score in test [16] was -0.62 (inactive).

In the case of `Clc1ccc(COC(Cn2ccnc2)c2ccc(Cl)cc2Cl)cc1` (stereo not drawn), in [17], the score came out at 0.26. For the same compound, the cytochrome c release ratio in [18] was 0.38. The compound also had an inhibition of aggregation in test [19] of 43.9%. In addition, the nuclear beta-catenin stimulation was 3.6% (inactive) in test [2] (at 10 µM) and 4.8% in [2] (stimulation, at 2 µM). The insulin secretion stimulation in test [3] was 2.8% (inactive). Moreover, in test [4], the viability decrease was 101% (active). The tube area decrease in test [5] is 108% (active). In addition, in [6], the GLP1 secretion stimulation was 23.9% (active). Besides, the inhibition of viability in test [7] is 102% (active). Further, the viability decrease (inhibition) in test [8] is 123% (active); in [9] it was 103% (active). For the same compound, the inhibition in test [10] was -10.8% (inactive). In addition, the red/green cell ratio (normalised) in test [11] was 1.13 (inactive). The normalised cell number in [11] (setting [21]) was 0.92; in [11] (setting [22]) it was 1.04. The activity remaining in test [12] is 123% (inactive). The z-score was -0.276 (inactive) and 1.78 (inactive) in [20] (setting [23]); 0.45 and 0.962 in test [20] (setting [24]); -1.53 (inactive) in test [16]. Besides, in [14], the remaining NAD is 10 nM (inactive). In addition, the luciferase signal in test [15] is 60 AU (inactive).

In the case of `CN1C(=O)CCS(=O)(=O)C1c1ccc(Cl)cc1` (stereo not drawn), the score in test [17] came out at 0.89. Also, the cytochrome c release ratio in test [18] is 0.72. The inhibition of aggregation in test [19] is 72.7%. Further, in test [1], the parasite load remaining was 65% (inactive) and 73.4% (inactive). For the same compound, the viability in test [1] was 112% and 75.6%. The nuclear beta-catenin stimulation in test [2] (at 10 µM) is 0.2% (inactive); in test [2] (stimulation, at 2 µM), 3.4%. Moreover, the insulin secretion stimulation in test [3] was 0.4% (inactive). The viability decrease in test [4] was -22.1% (inactive). Moreover, the tube area decrease in [5] was 3.9% (inactive). For the same compound, in [6], the GLP1 secretion stimulation is 3.4% (inactive). Further, the inhibition of viability in test [7] was -1.4% (inactive). Also, the viability decrease (inhibition) in test [8] is 2.8% (inactive); in test [9], -11.9% (inactive). Also, in [10], the inhibition was -16% (inactive). Moreover, the red/green cell ratio (normalised) in [11] was 1.12 (inactive). The figures for the normalised cell number in [11] (setting [21]) and in test [11] (setting [22]) were 0.96 and 1.07, respectively. The activity remaining in test [12] was 123% (inactive). Further, the z-score was -0.135 (inactive) and 0.131 (inactive) in test [20] (setting [23]); 0.8 and -0.00931 in test [20] (setting [24]); 0.35 (inactive) and 0.81 (inactive) in [16]. In addition, the remaining NAD in test [14] is 10 nM (inactive).

(Values after PubChem BioAssay.)
